Measured values published in PubChem BioAssay AID743198 (NMMLSC, 2013).
Calls of active or inactive are those of the source.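 How the source made its calls: active means at least 15% MAC1-positive differentiation at the top dose and half-maximal dose below 10 µM; inactive means the rest.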

experiment: MAC1 induction in normal CD34+ cells, SAR follow-up, cell-based, MAC1 flow cytometry, set 1 (AID 743198); conditions: human CD34+ cells, 4 days; at 10 µM (top of the series)

| Compound | MAC1+ differentiation, normalised |
| --- | --- |
| O=C(CCNC(=O)c1ccc(Cl)cc1)N[C@@H]1CCCc2ccccc21 | 95.7% |
| O=C(CCNC(=O)c1ccc(Cl)cc1)N[C@H]1CCCc2ccccc21 | 4.01% (inactive) |
| O=C(CCNC(=O)c1ccc(OC(F)(F)F)cc1)N[C@@H]1CCCc2ccccc21 | 96.3% |
| O=C(CCCNC(=O)c1ccc(OC(F)(F)F)cc1)N[C@@H]1CCCc2ccccc21 | 2.93% (inactive) |
| O=C(O)c1cccnc1Nc1ccc(Cl)cc1 | 85% |
| O=C(CNC(=O)c1ccc(OC(F)(F)F)cc1)N[C@@H]1CCCc2ccccc21 | 2.98% (inactive) |
| O=C(CCNC(=O)c1ccc(Cl)c(Cl)c1)N[C@@H]1CCCc2ccccc21 | 96.1% |
| O=C(CCNC(=O)c1ccc(C(F)(F)F)cc1)N[C@@H]1CCCc2ccccc21 | 96% |
| O=C(CCNC(=O)c1ccc2c(c1)OC(F)(F)O2)N[C@@H]1CCCc2ccccc21 | 90% |
| O=C(CCNC(=O)c1ccc(Cl)cc1)NC1CCCc2ccccc21 (stereo not given) | 86.2% |
